As a reminder, the AC50 is the concentration at which the activity in the assay is half-maximal.

Data on 27 molecules can be found in PubChem BioAssay (EPA / NIEHS).

Calls of active or inactive are those of the source. Rule for the calls: active = hit-call score of the fitted dose curve at least 0.9, where 1 is the maximum; inactive = score below 0.9.

Read-out in the first experiment: Secreted IgG (sIgG), gene 3500
The experiment in a line: BSK_BT_sIgG: BioMAP Diversity Plus: BT Assay for Secreted IgG (sIgG) Biomarker Activity (AID 2284226). The settings on record: primary human B cells with PBMC. In outline:
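Human B cell plus PBMC co-culture; secreted IgG measured by ELISA 24 h after chemical dosing. Response fitted in positive direction relative to DMSO baseline.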
Consider `CCCCCCCCCCCCCCCC[N+](C)(C)CC`, for which the AC50 is 0.0956 µM (active).
`C#CC1(O)CC[C@H]2[C@@H]3CCC4=CCCC[C@@H]4[C@H]3CC[C@@]21C` (some centres undefined): the AC50 was 10.7 µM (active).
Same read-out and setting: the figure for `C/C=C\C/C=C/CCCCCCCCOC(C)=O` is 17 µM (active); for `O=c1c2ccccc2oc2ccccc12` it is 11.7 µM (active).
Turning to `CC(C)C(=O)C(C)C`, the result was inactive.
Same read-out and setting: next, `C=CCOc1c(Br)cc(Br)cc1Br`: “inactive”.
For the molecule `O=C(Cl)c1cc(C(=O)Cl)cc(C(=O)Cl)c1`, the AC50 is 14.6 µM (active).
Still for that read-out and setting: next, `O=C(Nc1ccccc1SSc1ccccc1NC(=O)c1ccccc1)c1ccccc1`: 4.59 µM (active); `CC(C)(c1cc(Br)c(OCCO)c(Br)c1)c1cc(Br)c(OCCO)c(Br)c1`: 8.71 µM (active).
In the case of `O=Nc1ccc(O)cc1`, the outcome was inactive.
In the case of `c1ccc2c(c1)ccc1ncccc12`, the result was inactive.
Consider `CCCCCCCCc1ccc(Nc2ccc(CCCCCCCC)cc2)cc1`, for which the outcome was inactive.
Same read-out and setting: the entry for `c1ccc2c(c1)ccc1cc3c(ccc4ccccc43)cc12` is “inactive”; for `N#[N+]c1ccc2c(S(=O)(=O)[O-])cccc2c1O` it is “inactive”.
As to `S=C(NC1CCCCC1)NC1CCCCC1`, the AC50 is 20 µM (active).
On the same count and under the same terms, next, `C=CCOCC(O)CCl` (centres undefined): 20 µM (active).
Same read-out and setting: the figure for `CCCCC/C=C\C/C=C\CCCCCCCC(=O)OC` is 20 µM (active).
In the case of `CCOc1nc(F)cc2nc(S(=O)(=O)Nc3c(Cl)cccc3C(=O)OC)nn12`, the result was inactive.
Turning to `CCCCC(CC)COC(=O)c1ccccc1O` (centres undefined), the AC50 is 7.14 µM (active).
With `CC1OC1C1CCC2(C)OC2C1` (centres undefined), the outcome was inactive.
As to `c1ccc(-c2ccccn2)nc1`, the AC50 is 20 µM (active).
On to `CCO[Si](CCCN=C=O)(OCC)OCC`, for which the outcome was inactive.
Take `CCCCNc1ccc(NCCCC)c2c1C(=O)c1ccccc1C2=O`: the result was inactive.
With `COCc1c(C(C)C)nc(C(C)C)c(/C=C/[C@@H](O)C[C@@H](O)CC(=O)O)c1-c1ccc(F)cc1`, the AC50 is 0.0231 µM (active).
Same read-out and setting: the figure for `C=CC=CC=CCCCCC` is 7.13 µM (active); for `C=CC(=O)OCC(Br)CBr` (centres undefined) it is 7.95 µM (active).
Turning to `COc1ccc2nc(N)sc2c1`, the result was inactive.

Read-out in another experiment: not listed separately
The experiment in a line: BSK_BT_Bcell_Proliferation: Viability Assessment in the BioMAP Diversity Plus: BT Assay for B cell Proliferation (AID 2284227). Conditions: primary human B cells with PBMC. In outline: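 SRB-based protein staining (0.1% SRB after 10% TCA fixation, 560 nm) quantifies proliferation in human B cells co-cultured with PBMC, 72 h post-dosing, with signal gain scored relative to DMSO negative control.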
On to `CCCCCCCCCCCCCCCC[N+](C)(C)CC`, for which the AC50 is 1.81 µM (active).
On the same count and under the same terms, the figure for `C#CC1(O)CC[C@H]2[C@@H]3CCC4=CCCC[C@@H]4[C@H]3CC[C@@]21C` (some centres undefined) is 30.1 µM (active).
Turning to `C/C=C\C/C=C/CCCCCCCCOC(C)=O`, the AC50 is 28 µM (active).
As for `O=c1c2ccccc2oc2ccccc12`, the outcome was inactive.
Consider `CC(C)C(=O)C(C)C`, for which the outcome was inactive.
Still for that read-out and setting: the entry for `C=CCOc1c(Br)cc(Br)cc1Br` is “inactive”.
`O=C(Cl)c1cc(C(=O)Cl)cc(C(=O)Cl)c1`: the AC50 was 29.3 µM (active).
Same read-out and setting: next, `O=C(Nc1ccccc1SSc1ccccc1NC(=O)c1ccccc1)c1ccccc1`: 5.95 µM (active); `CC(C)(c1cc(Br)c(OCCO)c(Br)c1)c1cc(Br)c(OCCO)c(Br)c1`: 21.2 µM (active).
With `O=Nc1ccc(O)cc1`, the outcome was inactive.
Still for that read-out and setting: next, `c1ccc2c(c1)ccc1ncccc12`: “inactive”; `CCCCCCCCc1ccc(Nc2ccc(CCCCCCCC)cc2)cc1`: “inactive”; `c1ccc2c(c1)ccc1cc3c(ccc4ccccc43)cc12`: “inactive”.
Same read-out and setting: next, `N#[N+]c1ccc2c(S(=O)(=O)[O-])cccc2c1O`: “inactive”.
As to `S=C(NC1CCCCC1)NC1CCCCC1`, the AC50 was 31.2 µM (active).
As for `C=CCOCC(O)CCl` (centres undefined), the result was inactive.
As for `CCCCC/C=C\C/C=C\CCCCCCCC(=O)OC`, the AC50 is 26.3 µM (active).
As to `CCOc1nc(F)cc2nc(S(=O)(=O)Nc3c(Cl)cccc3C(=O)OC)nn12`, the result was inactive.
For the molecule `CCCCC(CC)COC(=O)c1ccccc1O` (centres undefined), the outcome was inactive.
On the same count and under the same terms, the entry for `CC1OC1C1CCC2(C)OC2C1` (centres undefined) is “inactive”; for `c1ccc(-c2ccccn2)nc1` it is “inactive”; for `CCO[Si](CCCN=C=O)(OCC)OCC` it is “inactive”.
On to `CCCCNc1ccc(NCCCC)c2c1C(=O)c1ccccc1C2=O`, for which the result was inactive.
Turning to `COCc1c(C(C)C)nc(C(C)C)c(/C=C/[C@@H](O)C[C@@H](O)CC(=O)O)c1-c1ccc(F)cc1`, the AC50 was 0.24 µM (active).
Turning to `C=CC=CC=CCCCCC`, the outcome was inactive.
As to `C=CC(=O)OCC(Br)CBr` (centres undefined), the AC50 was 20 µM (active).
For the molecule `COc1ccc2nc(N)sc2c1`, the outcome was inactive.
